This is a sample that favours compounds with a hit; in the whole collection about 28% have one here.
CYP2C19 inh = inhibitors of human CYP2C19; CYP2C19 Supersomes, luciferin-H EGE luminescence, 30 min; 96,000 compounds, 21% hits; inhibition, % at 5 µM;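 active = CYP2C19 inhibition above a set limit at 5 µM in the primary screen, cut at about 50% in these data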;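 also: plate controls were negative control wells for no effect and 2.5 mM tranylcypromine positive control for full effect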
PLK1 inh = blocks human PLK1 kinase activity; P53350; recombinant PLK1 kinase, TR-FRET peptide phosphorylation; inhibition, % at 10 µM; 97,000 compounds, 0.53% hits;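 active = inhibition of 50% or more in the single-concentration screen; inactive = inhibition below 50%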;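 also: 0% = DMSO max control and 100% = H-89 dihydrochloride min control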
CYP2C19 act = increases human CYP2C19 enzyme activity; P33261; recombinant CYP2C19, luciferin-H EGE luminescence; stronger effect = higher value; 0 = fully inhibited enzyme, 1 = untreated enzyme; activation factor at 5 µM; 96,000 tested, under 10 active; AID 1025;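 active = activation factor of at least 2 at 5 µM in the primary screen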;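 also: 0 = wells with 2.5 mM tranylcypromine and 1 = vehicle-only wells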
Plk1 PBD FP = Plk1 (human) PBD binding inhibition; 97,000 compounds, 0.13% hits; Plk1 PBD phosphopeptide binding, fluorescence polarization; P53350; inhibition, %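 (tested at about 20 µM)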; in the data active = inhibition above about 34%, passing the limit was not always enough
CYP2C9 inh = human CYP2C9 inhibition. 96,000 compounds, 20% hits. inhibition, % at 5 µM. P11712. CYP2C9 Supersomes, luciferin-H conversion, luminescence;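 active = blocking of liver enzyme CYP2C9 beyond about 50% at 5 µM, limit read from the data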
Target sequence (P11712 whole entry, looked up): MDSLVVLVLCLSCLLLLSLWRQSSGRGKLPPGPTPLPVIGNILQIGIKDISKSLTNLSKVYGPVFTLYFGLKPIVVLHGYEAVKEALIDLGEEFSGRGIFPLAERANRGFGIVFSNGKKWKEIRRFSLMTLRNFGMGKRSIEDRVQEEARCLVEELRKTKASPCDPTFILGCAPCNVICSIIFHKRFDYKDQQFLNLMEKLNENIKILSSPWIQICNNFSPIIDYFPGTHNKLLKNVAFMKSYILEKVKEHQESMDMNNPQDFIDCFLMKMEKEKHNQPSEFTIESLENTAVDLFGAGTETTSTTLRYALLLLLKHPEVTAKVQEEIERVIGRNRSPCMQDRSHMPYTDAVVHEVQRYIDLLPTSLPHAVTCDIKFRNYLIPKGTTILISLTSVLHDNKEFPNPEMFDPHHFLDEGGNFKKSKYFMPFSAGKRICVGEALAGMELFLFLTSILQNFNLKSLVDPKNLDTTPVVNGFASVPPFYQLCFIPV
CYP2C9 act = increases human cytochrome P450 2C9 activity; P11712; recombinant CYP2C9, luciferin-H conversion, luminescence; stronger effect = higher value; factor 1 = untreated enzyme, 0 = blocked; activation factor at 5 µM; 96,000 compounds, 1.4% hits;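 active = activation factor of 2 or more for CYP2C9 at a 5 µM dose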;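 also: 0 = sulfaphenazole-blocked wells and 1 = vehicle-only wells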
Starred values were filed as active, the others as inactive; · = no result shown.

SMILES	CYP2C19 inh	PLK1 inh	CYP2C19 act	Plk1 PBD FP	CYP2C9 inh	CYP2C9 act
CC(NC(=O)Cc1cccs1)C(c1cccs1)N1CCN(c2ccccc2)CC1 (centres undefined)	·	-6	·	2	·	·
Cc1ccc(Oc2ccc(Cl)cc2NC(=O)c2cnccn2)cc1	24	-8	0.8	11	56*	0.4
CCN(CC)C(=O)C(Cc1ccccc1)N1C(=O)c2ccccc2C1=O (centres undefined)	67*	-7	0.3	0	53*	0.5
COc1ccc(NC(=O)CC2SC(=Nc3ccccc3)NC2=O)cc1 (centres undefined)	-10	-7	1.1	9	-2	1
CN1C2=NCCN2C(=O)c2ccccc21	6	-10	0.9	0	-10	1.1
Fc1ccc(NC(=S)Nc2ccc(F)c(Cl)c2)cc1Cl	98*	-5	0	-17	86*	0.1
CC(C)OC(=O)c1c(NC(=O)CCn2nnc3ccccc32)sc2c1CCCC2	57*	·	0.4	·	82*	0.2
Cc1c(C(=O)NN2CCN(C)CC2)cccc1[N+](=O)[O-]	·	13	·	22	·	·
O=[N+]([O-])c1cc(Cl)ccc1NCCNc1ncc(C(F)(F)F)cc1Cl	88*	-6	0.1	-12	33	0.7
COc1ccc(NC(=O)C(C)N2c3cccc4cccc(c34)S2(=O)=O)cc1 (centres undefined)	67*	-5	0.3	1	50	0.5
O=C(NC(C(=O)c1ccccc1)N1CCOCC1)c1ccccc1 (centres undefined)	79*	·	0.2	·	91*	0.1
CC1=C(C(=O)N2CCCCC2)C(c2cccs2)C2=C(CCCC2=O)N1 (centres undefined)	5	-7	1	19	4	1
Cc1ccc(NC(C)c2cc(Cl)ccc2O)cc1 (centres undefined)	100*	-9	0	-21	98*	0
c1ccc(C2C3=C(Nc4ncnn42)c2ccccc2CCC3)cc1 (centres undefined)	52*	-2	0.5	4	30	0.7
O=C(NCc1ccc2c(c1)OCO2)c1ccc(CS(=O)(=O)c2cccc(C(F)(F)F)c2)o1	76*	-4	0.2	-11	94*	0.1
COc1ccc(C(=O)N2CCN=C2SC)cc1OC	4	6	1	11	-3	1
COc1cc2ccccc2c2c1CCCC2=O	59*	-10	0.4	14	-38	1.4
Cc1ccc(CN2CCN(CC(=O)NC(C)c3ccc4c(c3)OCCO4)C2=O)cc1 (centres undefined)	40	-12	0.6	8	33	0.7
COc1ccccc1S(=O)(=O)Cc1ccc(C(=O)N2CCN(c3cccc(Cl)c3)CC2)o1	53*	-6	0.5	-5	37	0.6
CC(C)(C)C(=O)NCCn1ccc2ccccc21	97*	-16	0	-7	42	0.6
Cc1cccc(NC(=S)NC2CC3CCCC(C2)N3CC(C)C)c1 (centres undefined)	·	-10	·	25	·	·
Cc1ccc(Sc2c(C=O)c3ccccc3n2C)cc1	35	-11	0.7	2	48	0.5
O=S(=O)(c1ccc(NCCc2c[nH]c3ccccc23)nc1)N1CCOCC1	51*	-1	0.5	23	28	0.7
FC(F)(F)c1ccc(N2CCN(c3ncnc4c3nnn4Cc3ccccc3)CC2)nc1	-15	-28	1.1	9	4	1
COc1ccc(NC(=O)c2cc(-c3ccc(C)o3)nc3ccccc23)cc1OC	24	2	0.8	-17	32	0.7
SMILES	CYP2C19 inh	PLK1 inh	CYP2C19 act	Plk1 PBD FP	CYP2C9 inh	CYP2C9 act
Cc1ccc(C)c2[nH]c(=O)c(CN(CC3CCCO3)C(=O)NC3CCCCC3)cc12 (centres undefined)	29	·	0.7	·	72*	0.3
Cc1ccc(OCc2nc(-c3ccc(-n4cccc4)cc3)no2)cc1C	0	-25	1	-5	-91	1.9
CCN(CC(=O)Nc1cccc(OC)c1)C(=O)C1CCN(C(=O)Nc2ccccc2)CC1	8	-2	0.9	-1	3	1
CCCCSc1nc(N)c(NC(=O)c2ccco2)c(=O)[nH]1	-21	4	1.2	1	-10	1.1
COc1ccc(Cc2c(O)nc(SCC(=O)N3CCCCCC3)[nH]c2=O)cc1	·	-6	·	16	·	·
S=C(Nc1ccccc1)Nc1ccc(Cl)cc1Cl	58*	-10	0.4	-11	26	0.7
O=S(=O)(c1cccc(S(=O)(=O)N2CCN(c3ncccn3)CC2)c1)N1CCOCC1	·	-6	·	-13	·	·
Cc1ccc(-c2nnc(SCc3ccc(C#N)cc3)n2Cc2ccco2)cc1	11	-10	0.9	-32	32	0.7
Cn1c(SCc2ccccc2Cl)nnc1-c1cnccn1	77*	-3	0.2	12	9	0.9
CNc1nc(SCc2ccc(C)cc2)nc2c1CCCC2	96*	-7	0	8	73*	0.3
COc1ccc(-n2nnnc2-c2cccnc2)cc1	55*	-5	0.4	8	24	0.8
CC1CCc2nc(NC(=O)c3ccc(S(=O)(=O)N4CCCc5ccccc54)cc3)sc2C1 (centres undefined)	1	-6	1	18	54*	0.5
O=C(Nc1ccc2c(c1)oc1ccc(S(=O)(=O)N3CCCC3)cc12)C1CC1	23	-8	0.8	-27	53*	0.5
O=c1cc(Cl)[nH]c(=O)n1CCNc1ncc(C(F)(F)F)cc1Cl	68*	-10	0.3	-13	100*	0
COc1cccc(NC(=O)c2cccnc2)c1	7	-10	0.9	-12	0	1
O=C(CSc1nnnn1C1CCCCC1)Nc1ccc2c(c1)OCO2	25	-3	0.8	-3	53*	0.5
CC(C)(C)C(=O)Nc1ccc(-c2cn3ccsc3n2)cc1	16	-5	0.8	4	5	0.9
Cc1c(C(=O)NCc2cccnc2)oc2c1C(=O)CC(C)(C)C2	80*	6	0.2	-22	56*	0.4
COc1ccc(C(=O)SC2=NCCS2)cc1OC	25	-6	0.8	5	-109	2.1*
CC(=O)Nc1sc2c(c1CN1CCN(C)CC1)CCCC2	20	-2	0.8	-23	-12	1.1

Bioassay records as filed in PubChem BioAssay.
